Results from PubChem BioAssay AID488969 (Vanderbilt High Throughput Screening Facility, 2010).
In all, about 110,000 compounds were measured (“z-score”: median about -0.1, highest 2% from about 2 on). Many of the other results were omitted from the sample, so the highest values are more common in it than they were. Calls of active or inactive are those of the source.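 How the source made its calls: active means z-score in the third read window above 3 or below -3; inactive means the rest.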

What follows are compounds tested against Metabotropic glutamate receptor 8 (Rattus norvegicus) (UniProt P70579) (assay: rat mGluR8 modulators via GIRK flux, primary screen, cell-based, thallium flux, HTS (AID 488969)). Conditions: HEK293 rat mGluR8, GIRK (G protein-gated inwardly rectifying potassium channel) thallium flux, FluoZin2; at 10 µM; stronger effect = higher value; submaximal glutamate (EC20) added with thallium.
Sequence of Metabotropic glutamate receptor 8 (Rattus norvegicus) (P70579 whole entry, looked up): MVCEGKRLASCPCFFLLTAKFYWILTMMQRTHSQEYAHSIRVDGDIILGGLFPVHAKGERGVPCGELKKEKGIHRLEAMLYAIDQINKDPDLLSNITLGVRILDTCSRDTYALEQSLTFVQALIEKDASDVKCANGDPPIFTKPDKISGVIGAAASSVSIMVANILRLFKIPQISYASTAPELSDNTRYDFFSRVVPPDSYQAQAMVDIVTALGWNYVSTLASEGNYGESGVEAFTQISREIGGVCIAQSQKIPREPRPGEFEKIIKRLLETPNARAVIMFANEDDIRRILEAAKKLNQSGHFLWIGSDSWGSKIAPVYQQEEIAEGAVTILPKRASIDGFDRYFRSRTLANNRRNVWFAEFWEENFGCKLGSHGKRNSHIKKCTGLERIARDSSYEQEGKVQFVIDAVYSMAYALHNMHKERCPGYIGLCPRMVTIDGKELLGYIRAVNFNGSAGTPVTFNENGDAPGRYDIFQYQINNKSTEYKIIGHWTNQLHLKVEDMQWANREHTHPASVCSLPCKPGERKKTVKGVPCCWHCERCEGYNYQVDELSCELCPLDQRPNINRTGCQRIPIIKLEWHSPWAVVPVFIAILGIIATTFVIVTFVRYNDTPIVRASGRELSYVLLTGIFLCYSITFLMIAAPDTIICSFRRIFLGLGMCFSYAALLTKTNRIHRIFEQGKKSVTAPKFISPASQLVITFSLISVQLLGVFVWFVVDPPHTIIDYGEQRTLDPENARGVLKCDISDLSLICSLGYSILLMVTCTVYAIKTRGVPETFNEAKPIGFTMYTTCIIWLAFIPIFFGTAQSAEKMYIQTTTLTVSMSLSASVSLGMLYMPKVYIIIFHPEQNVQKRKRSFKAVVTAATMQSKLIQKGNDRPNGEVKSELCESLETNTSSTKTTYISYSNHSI

Compound | z-score
CC(=O)c1cccc(NC(=S)NC(=O)c2ccccc2)c1 | 1.63
CCCCNc1c2c3c(cccc3n(C)c1=O)C(=O)c1ccccc1-2 | 16.2 (active)
C=CCn1c(=N)n(CC(O)COc2ccccc2OC)c2ccccc21 (stereo unspecified) | 1.12
O=C(COc1ccc2c(c1)CCC2)N1CCN(c2cccc(C(F)(F)F)c2)CC1 | -0.0515
Cc1cc(C(=O)CSc2n[nH]c(N)n2)c(C)n1-c1ccc(F)cc1 | -0.628
O=S(=O)(c1ccccc1)n1nc(-c2ccccc2)nc1NCc1ccco1 | -0.0427
COc1ccc(OCC(=O)NC(=S)N2CCCc3ccccc32)cc1 | 1.72
Cc1ccnc(NC(=O)c2cccs2)c1 | -0.306
O=C(O)c1ccccc1NS(=O)(=O)c1cccc(C(F)(F)F)c1 | -0.814
CCc1ccccc1NC(=O)c1cc2sccc2n1C | -0.142
CCCc1cc(=O)[nH]c(SCC(=O)N(Cc2ccccc2)C(C)C)n1 | -0.715
CCCCn1c(NC(=S)Nc2ccccc2)nc2ccccc21 | 2.55
c1cn(C23CC4CC(CC(C4)C2)C3)cn1 | 4.17 (active)
Cc1ccc2c(c1)nc(NCCO)n2C | -0.14
CCNC(=S)NNC(=O)c1ccccc1Cl | -0.211
O=C(CNS(=O)(=O)c1ccccc1)N1CCN(c2ccccc2)CC1 | -0.0656
COc1cccc(N/C=C(\C#N)c2ccc(OCCCF)cc2)c1 | 0.135
CCCn1c(O)c(N=NC(=O)c2ccco2)c2ccccc21 | 3.17 (active)
O=C(NCCCn1ccnc1)Nc1cccc(Cl)c1 | 0.583
O=c1[nH]c(CN2CCN(c3ccccc3)CC2)nc2ccccc12 | 0.214
Cc1ccc(/C=C2/NC(=O)N(Cc3ccccc3)C2=O)s1 | -0.0544

Compound | z-score
Cc1ccc(Cn2nnc3c(=O)[nH]c(C4CCN(C(=O)c5cccs5)CC4)nc32)cc1 | -0.73
Cc1cc(C(=O)N2CCN(C(c3ccccc3)c3ccccc3)CC2)no1 | -0.079
CCOc1ccc(C(=O)OCCN(CC)CC)cc1 | 0.374
O=[N+]([O-])c1ccccc1N/N=C/c1cc2ccccc2nc1Cl | -0.459
COc1ccccc1N(CN1CCCC1=O)C(=O)c1ccccc1F | -0.699
O=C(CCCCCN1C(=O)c2ccccc2C1=O)Nc1ccc(F)cc1 | -0.0499
Cc1cc(NC(c2ccc(Cl)cc2)c2ccc3cccnc3c2O)no1 (stereo unspecified) | 1.61
O=C(O)CCC(=O)NC1CCCCC1NC(=O)CCC(=O)O (stereo unspecified) | 2.2
Cc1cccc(NC(=O)C2CCCC2)c1 | 0.277
CCOC(=O)C(=O)N=Nc1c(O)[nH]c2ccccc12 | -0.0577
CCOc1ccc(C(=O)Nc2cc(=O)n(C)c(=O)n2C)cc1 | -0.395
Oc1cccc(/C=N/Nc2cc(N3CCOCC3)nc(N3CCOCC3)n2)c1 | -0.242
CCN(CC)S(=O)(=O)c1ccc2c(c1)nc(CCC(=O)Nc1cccc(C(F)(F)F)c1)n2CC | -0.277
O=C(Nc1ccccc1)N1CCOCC1 | -0.206
O=C(Cc1csc(Nc2nc(=S)[nH]c3ccccc23)n1)NCc1ccccc1Cl | 3.83 (active)
Cc1ccc(C)c(NC(=S)c2ccc3ccccc3n2)c1 | 0.103
CN(C)/C=N/c1c(C#N)cnn1-c1ncnc2sc(-c3ccccc3)cc12 | 0.831
Cc1ccccc1Cn1c(CN2CCc3ccccc3C2)nc2c1c(=O)n(C)c(=O)n2C | -0.399
COC(=O)c1ccc(C(C(=O)NCc2ccccc2)N(Cc2cccs2)C(=O)c2cnccn2)cc1 (stereo unspecified) | -0.245
COc1ccc(C(=O)NCc2cn3ccsc3n2)cc1OC | -0.547
CCCS(=O)(=O)NCc1cn2c(C)csc2n1 | 2.02

Compound | z-score
COc1cc(CCN2C(=O)c3cccc4cccc(c34)C2=O)c(S(=O)(=O)N2CCCCCC2)cc1OC | -0.297
O=C(COc1ccccc1)Nc1nc(-c2cccs2)cs1 | 2.15
Cc1ccc(-n2nnnc2-c2nc3ccccc3s2)cc1 | 6.16 (active)
N=C(CC1CC(=O)NC(=O)C1)C1=C(O)CCCC1=O | 2.31
CC(C)C(=O)NC(=S)NCC(=O)c1ccccc1 | -0.37
O=C(NCc1ccccn1)c1ccc(CNS(=O)(=O)c2ccc(F)cc2)cc1 | -0.111
CN1C(=O)COc2ccc(C(=O)c3oc4ccccc4c3-c3cnc4c(c3)COc3ccccc3-4)cc21 | -0.142
Cc1ccc(C(=O)N2CC(=O)Nc3ccc(F)cc3C2c2ccccc2)cc1[N+](=O)[O-] (stereo unspecified) | -0.229
COc1ccc(/C=N/NC(=O)C[n+]2ccccc2)c(OC)c1OC | -0.273
COc1ccc(-c2csc(Nc3cccnc3)n2)cc1OC | -0.0895
COc1ccccc1N1CCN(C(CNC(=O)c2ccco2)c2cccnc2)CC1 (stereo unspecified) | 1.2
COC(=O)c1ccc(/C=N/N2CCN(Cc3ccccc3)CC2)cc1 | -0.196
O=C(CN1CCOCC1)Nc1ccc(C2CCCCC2)cc1 | 2.23
C/C(N)=C(/C#N)C(=O)CSc1nnc(Nc2ccccc2C)s1 | -0.126
Cc1cc(C)n(C(=O)CNC(=O)C(c2ccccc2)c2ccccc2)n1 | -0.473
Cc1ccc(NC(=O)/C(=C\c2ccccc2)NC(=O)/C=C/c2ccccc2)cc1 | -0.26
COc1ccc(N(C)S(=O)(=O)c2cccc(C(=O)OCC(=O)Nc3sc4c(c3C#N)CCCCC4)c2)cc1 | 0.379
CNC(=O)N1CCN(C(=O)NC)CC1 | -0.168
O=C(COc1ccc(Cl)cc1)Nc1nnc(-c2ccc3c(c2)CCCC3)o1 | -0.441
